Data as given in the supplement of paper PMC8387472.
Where a name gives a salt, the structure may show the parent alone. ± gives the standard deviation of the averaged measurements.

Test system: mESC LDLR-Dup GFP reporter (SpCas9 MH-deletion repair)
Assay: fraction of GFP+ cells relative to DMSO control (fold change); higher = more MH-deletion repair to in-frame LDLR (or more editing)
Conditions: 2 µM; 7 days post-transfection

SMILES | fraction of GFP+ cells
NC(=O)c1cccnc1 [Nicotinamide (Vitamin B3)] | 1.74 ± 0.82
COc1ccc(-c2nc(-c3cc(C(F)(F)F)cc(C(F)(F)F)c3)n(Cc3ccc(C(N)=O)cc3)c2-c2ccc(OC)cc2)cc1 [Apoptozole] | 1.14 ± 0.37
Cc1nc(N(C)C(=O)Cc2ccc(-c3ccccn3)cc2)sc1S(N)(=O)=O [Pritelivir (BAY 57-1293)] | 1.01 ± 0.22
O=C(Nc1cccc(Cl)c1)Nc1ncc(CCNc2ncnc3ccsc23)s1 [SNS-314 Mesylate] | 0
Cc1cn([C@H]2C[C@H](N=[N+]=[N-])[C@@H](CO)O2)c(=O)[nH]c1=O [Zidovudine] | 1.09 ± 0.18
NC(=O)c1ccc(I)c([N+](=O)[O-])c1 [Iniparib (BSI-201)] | 1.03 ± 0.039
O=C1NCCc2[nH]c(-c3ccncc3)cc21 | 1.61 ± 0.078
CN(C)CCCCC(=O)Nc1ccc(NC(=S)NC(=O)c2ccc(C(C)(C)C)cc2)cc1 [Tenovin-6] | 0.625 ± 0.2
CCCCCCCCC/C(=C\C1=C(C)C(=O)C(OC)=C(OC)C1=O)C(=O)O | 1.19 ± 0.5
CC(C)c1cnn2c(NCc3ccccc3)cc(NCCCCCCN)nc12 | 1.07 ± 0.18
CC1=C(/C=C/C(C)=C/C=C/C(C)=C/C(=O)O)C(C)(C)CCC1 [Tretinoin] | 0.923 ± 0.026
CC1(C)CCC2=C(O1)c1ccccc1C(=O)C2=O [Beta-Lapachone] | 0.973 ± 0.027
O=C(Nc1ccccc1-c1cn2c(CN3CCNCC3)csc2n1)c1cnc2ccccc2n1 | 1.19 ± 0.68
NC(=O)c1ccccn1 [Picolinamide] | 1.08 ± 0.046
CCOC(=O)NCCCC(=O)NCCc1ccccc1 | 0.748 ± 0.18
CN(C)c1ccc(-c2nc3ncc(Cl)c(N4CCN(CC(=O)Nc5nccs5)CC4)c3[nH]2)cc1 | 0.872 ± 0.39
C[C@@H](N)c1ccc(C(=O)Nc2ccnc3[nH]ccc23)cc1 | 1.54 ± 0.27
COc1cccc2oc(-c3ccccc3)cc(=O)c12 [5-methoxyflavone] | 0.869 ± 0.26
Cc1cc(O)c2c(c1)C(=O)c1cc(O)cc(O)c1C2=O [Emodin] | 1.12 ± 0.16
CC(C)OC(=O)C(C)(C)Oc1ccc(C(=O)c2ccc(Cl)cc2)cc1 [Fenofibrate] | 1.96 ± 0.19

SMILES | fraction of GFP+ cells
CCC[C@H](NC(=O)/C(C#N)=C/c1cccc(Br)n1)c1ccccc1 [Degrasyn (WP1130)] | 0.638 ± 0.12
Cc1cc(Cl)ccc1OCCCC(=O)NO [Droxinostat] | 0.706 ± 0.06
NCCOc1cc(C(=O)Nc2cc(OCCN)c3ccccc3n2)nc(C(=O)Nc2cc(OCCN)c3ccccc3n2)c1 [Pyridostatin Trifluoroacetate Salt] | 0.824
COc1cc2c(cc1O)CC[C@@H]1[C@@H]2CC[C@]2(C)[C@@H](O)CC[C@@H]12 [2-Methoxyestradiol (2-MeOE2)] | 0.441 ± 0.088
CCCC(CCC)C(=O)O [Divalproex Sodium] | 0.742 ± 0.1
Nc1nc(Nc2ccc(S(N)(=O)=O)cc2)nn1C(=O)c1c(F)cccc1F | 1 ± 0.15
CC(C)(Oc1ccc(C(=O)c2ccc(Cl)cc2)cc1)C(=O)O [Fenofibric acid] | 2.08 ± 0.55
O=c1[nH]c(=O)n(C2CCCO2)cc1F (centres undefined) | 1.06 ± 0.28
CS(=O)(=O)c1ccc(-c2nnc(/C=C/c3nnc(-c4ccc(C#N)cc4)o3)n2-c2ccccc2Cl)nc1 | 0.816 ± 0.089
O=CN1CC/C(=C/c2ccc3c(c2)OCO3)C1=O | 0.833 ± 0.28
CC(=O)c1cc([N+](=O)[O-])c(Sc2cccc(Cl)c2Cl)s1 | 0.919 ± 0.038
OCc1ccc(-c2ccc(-c3ccc(CO)s3)o2)s1 | 0.657 ± 0.23
Cc1nc(=O)c2cc(CN(C)c3ccc(C(=O)N[C@@H](CCC(=O)O)C(=O)O)s3)ccc2[nH]1 [Raltitrexed] | 2.3 ± 1
Nc1[nH]cnc2ncnc1-2 [Adenine] | 0.896 ± 0.31
S=P(N1CC1)(N1CC1)N1CC1 [Thiotepa] | 0.905 ± 0.27
Nc1nc(F)nc2c1ncn2[C@@H]1O[C@H](CO)[C@@H](O)[C@@H]1O [Fludarabine] | 0.867 ± 0.35
O=C1CCc2c(ccc3ccccc23)O1 [Splitomicin] | 0.636 ± 0.11
CS(=O)(=O)OCCCCOS(C)(=O)=O [Busulfan] | 1.36 ± 0.93
N#CSc1cc(SC#N)c(N)nc1N | 1.23 ± 0.14
